The list is not random: actives were taken first. Their share in the collection is about 1.7%.
GSTO1 counter: inhibitors of recombinant GSTO1, primary screen, counter-screen for RBBP9 inhibitor project, biochemical, fluorescence polarization; Glutathione S-transferase omega-1 (Homo sapiens), P78417; activity-based probe fluorescence polarization; inhibition, % at 5.96 µM; 300,000 compounds, 1.1% hits; AID 1974, 2009;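 active = inhibition above the campaign mean inhibition plus 3 SD, cut at about 35% in these data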;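 note: 0% = GSTO1-1 with DMSO and 100% = wells lacking GSTO1-1 enzyme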
Target sequence (P78417 whole entry, looked up): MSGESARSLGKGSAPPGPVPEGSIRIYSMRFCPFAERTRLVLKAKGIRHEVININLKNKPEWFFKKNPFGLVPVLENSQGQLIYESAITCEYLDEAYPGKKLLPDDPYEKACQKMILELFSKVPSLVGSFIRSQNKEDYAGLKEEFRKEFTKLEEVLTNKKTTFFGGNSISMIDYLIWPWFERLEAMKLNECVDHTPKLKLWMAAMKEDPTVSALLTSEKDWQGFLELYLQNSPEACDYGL
EBNA-1 inhibitor: EBNA-1 DNA-binding inhibitors, primary screen, biochemical, fluorescence polarization; inhibition, % at 14.8 µM; 300,000 compounds, 0.34% hits; AID 1950, 2009; in the data active = inhibition above about 28%
ZTA counter: blocks Epstein-Barr virus ZTA, an EBNA-1 counter-screen; ZTA-DNA binding, fluorescence polarization; P03206; AID 2234; 320,000 compounds, 0.15% hits; inhibition, % at 11 µM; in the data active = inhibition above about 33%
LYPLA1 counter: LYPLA1 inhibitors, primary screen, counter-screen for PME1 inhibitor project, biochemical, fluorescence polarization, FP-Rh probe ABPP | AID 2174, 2009 | inhibition, % at 5.9 µM | recombinant LYPLA1 | 320,000 compounds, 0.16% hits | Acyl-protein thioesterase 1 (Homo sapiens), O75608;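 active = inhibition above the mean of all tested compounds plus 3 SD, set per campaign, cut at about 14% in these data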;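 note: inhibitors block serine hydrolase probe labeling of LYPLA1 so polarization falls; 0% = enzyme with DMSO and 100% = wells lacking LYPLA1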
PAD4 inh: human PAD4 inhibitors, primary screen, biochemical, fluorescence polarization, 1536-well format; Protein-arginine deiminase type-4 (Homo sapiens), Q9UM07; recombinant PAD4, RCA probe fluorescence polarization; 330,000 compounds, 0.41% hits; AID 485272, 2010; inhibition, % at 6.36 µM;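 active = percent inhibition above a cutoff equal to the mean of all tested compounds plus 3 SD, cut at about 15% in these data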;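 note: 0% = PAD4 with RCA probe and DMSO and 100% = probe without PAD4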
LYPLA2 counter: LYPLA2 inhibitors, primary screen, counter-screen for PME1 inhibitor project, biochemical, fluorescence polarization, FP-Rh probe ABPP. 320,000 compounds, 0.38% hits. inhibition, % at 5.9 µM. AID 2177, 2009. recombinant LYPLA2;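 active = inhibition above the screen-wide mean plus 3 SD, limit set per campaign, cut at about 26% in these data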;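 note: 0% = LYPLA2 with DMSO and 100% = wells lacking LYPLA2 enzyme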
Target sequence (O95372 whole entry, looked up): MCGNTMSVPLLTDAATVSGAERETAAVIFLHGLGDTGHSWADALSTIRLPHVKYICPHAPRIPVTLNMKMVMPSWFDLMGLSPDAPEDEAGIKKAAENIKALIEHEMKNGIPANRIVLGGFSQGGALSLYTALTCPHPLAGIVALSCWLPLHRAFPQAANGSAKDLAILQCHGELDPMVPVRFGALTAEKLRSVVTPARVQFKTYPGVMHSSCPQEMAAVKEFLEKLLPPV
EBNA-1 confirm: EBNA-1 DNA-binding inhibitors, retest, confirmation, biochemical, fluorescence polarization, triplicate | shares compounds with EBNA-1 inhibitor | Recombinant EBNA-1 DBD, Cy5-DNA fluorescence polarization | inhibition, % at 14.8 µM | 830 compounds, 35% hits | AID 2292, 2010;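 active = mean inhibition across replicates above a set limit taken from the earlier primary screen, cut at about 28% in these data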;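 note: plate controls were EBNA-1 protein with DMSO for no effect and wells lacking EBNA-1 for full effect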
ZTA counter trip: EBV Zta DNA binding inhibitors, counter-screen for EBNA-1 inhibitor project, biochemical, fluorescence polarization, triplicate | Zta-ZRE DNA binding, Cy5 fluorescence polarization | inhibition, % at 11.1 µM | 830 tested, under 10 active | shares compounds with EBNA-1 inhibitor;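 active = mean inhibition over triplicates above a set limit taken from the primary EBNA-1 screen, cut at about 37% in these data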;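 note: purified full length Zta protein with Cy5 labeled ZRE DNA probe; 0% = Zta with DMSO and 100% = wells lacking Zta protein; inhibitors lower polarization by freeing the labeled DNA probe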
Starred values were filed as active, the others as inactive; . = no result given.

SMILES	GSTO1 counter	EBNA-1 inhibitor	ZTA counter	LYPLA1 counter	PAD4 inh	LYPLA2 counter	EBNA-1 confirm	ZTA counter trip
O=C(Nc1ccc2c(c1)CCC2)C1CCN(c2c3c(nc4ncnn24)CCC3)CC1	0	6	6	-2	0	12	.	.
CC(=O)Nc1ccc(NC(=O)c2ccc(NS(=O)(=O)c3cccc4cccnc34)cc2)cc1	3	39*	5	-5	-1	2	18	6
COc1ccc(/C=C/C(=O)NC(=S)Nc2ccc(S(N)(=O)=O)cc2)cc1	0	33*	31	-3	-4	0	39*	37*
COc1ccc(/C=C2/NC(=O)N(CC(=O)Nc3cccc(C)c3)C2=O)cc1O	0	56*	0	-3	-5	-6	76*	-1
Cc1ccc2nc(-c3ccc(SCC(=O)Nc4nnc(C)s4)nc3)[nH]c2c1	-2	19	0	-14	-6	-23	.	.
C/C(=N\NC(=O)Cc1cccn1C)c1ccc([N+](=O)[O-])cc1	-2	0	-8	-3	-1	-2	.	.
NC(=O)c1nn(-c2ccccc2)nc1NC(=O)Cn1nnc(-c2ccccc2)n1	-1	46*	1	2	-2	12	24	2
O=C(NCc1ccc2c(c1)OCO2)c1ccc(CS(=O)Cc2ccc(Cl)cc2)o1 (stereo not drawn)	5	-19	1	-1	-5	0	.	.
Cc1ccc(NC(=O)C2C3C=CC(O3)C2C(=O)O)c(C)c1 (stereo not drawn)	1	-5	5	3	-1	8	.	.
COc1cc(NC(=S)NC(=O)c2cc(C)cc(C)c2)ccc1NC(=O)c1cccs1	-10	70*	9	-6	1	-8	1	2
CCN(CC)S(=O)(=O)c1ccc(C(=O)Nc2nnc(NC(=S)Nc3ccccc3)s2)cc1	-64	38*	-23	-18	-21	-24	75*	-11
CCN(CC)S(=O)(=O)c1ccc(C(=O)NN(C)C2=NS(=O)(=O)c3ccccc32)cc1	-9	36*	-2	0	-6	-2	2	-11
[N-]=[N+]=NCC/C=C\C1NS(=O)(=O)OCC1O (stereo not drawn)	1	7	20	1	-1	4	.	.
COc1ccc(NC(=O)CN(C)C(=O)c2cc(-c3ccc(OC)cc3)nc3ccccc23)cc1	-19	31*	3	-5	-5	-14	0	-3
COc1ccc(N(C(=O)c2ccco2)C(C(=O)NC2CCCC2)c2cccs2)c(OC)c1 (stereo not drawn)	1	55*	17	0	1	0	8	13
C=CCNC(=S)Nc1c(C(=O)OC)[nH]c2cc(OC)ccc12	5	29*	15	1	2	4	7	1
Cc1ccc(C(=O)COC(=O)CNC(=O)c2ccc(N3C(=O)c4ccccc4C3=O)cc2)cc1C	-1	29*	11	1	0	-4	10	6
O=C(Nc1ccc(S(=O)(=O)NC2=NCCCCC2)cc1)c1ccc(=O)[nH]c1	-5	1	-4	3	0	-2	.	.
CCOc1ccccc1N(CC(=O)Nc1cccc(OC)c1)S(=O)(=O)c1ccccc1	-8	5	11	0	3	4	.	.
N#Cc1ccc(NC(=O)COC(=O)C2Cc3ccccc3CN2C(=O)c2ccccc2)cc1 (stereo not drawn)	4	33*	-18	0	0	-2	6	-1
N#CCCN(NC1=NS(=O)(=O)c2ccccc21)C(=O)c1ccccc1Br	-5	3	-6	0	0	0	.	.
Cc1ccc(CC(=O)N2CCN(c3ccc([N+](=O)[O-])cc3)CC2)cc1	0	-10	-18	3	-4	17	.	.
CC1CCCC(C)N1C(=O)COC(=O)CSc1ccc(C(N)=O)cc1[N+](=O)[O-] (stereo not drawn)	9	2	-2	0	-1	1	.	.
CC(C)n1cnnc1SCC(=O)Nc1cccnc1Cl	.	.	.	.	1	.	.	.
CCn1c(CNC(=O)C23CC4CC(CC(C4)C2)C3)nnc1SCC(=O)Nc1nnc(C)s1	5	42*	7	3	3	4	-3	4
SMILES	GSTO1 counter	EBNA-1 inhibitor	ZTA counter	LYPLA1 counter	PAD4 inh	LYPLA2 counter	EBNA-1 confirm	ZTA counter trip
C/C(=N/NS(=O)(=O)c1ccc(CC(C)C)cc1)c1ccncc1	-1	2	6	-1	3	-3	.	.
Cc1ccc(OCC(=O)NC(=S)Nc2cccc(NC(=O)c3ccccc3)c2)cc1	0	29*	14	0	-1	12	17	-6
CCOC(=O)c1ccc(NC(=O)c2cccc(S(=O)(=O)N3c4ccccc4CC3C)c2)s1 (stereo not drawn)	-61	40*	-13	-40	1	-48	10	-1
CCc1ccccc1N(C)S(=O)(=O)c1ccc2[nH]cc(C(=O)N3CCc4ccccc43)c(=O)c2c1	-29	28*	4	-16	-10	-42	3	-1
CCOc1ccc2nc(NCCNC(=O)Nc3ccccc3)c(C#N)cc2c1	5	34*	4	-4	-1	-11	18	-13
O=C(CCC(=O)NNC(=O)COc1ccccc1)NCc1ccccc1	7	-6	-7	1	-1	-2	.	.
COc1cc(NC(=S)NC(=O)c2ccc(F)cc2)ccc1NC(=O)c1ccco1	3	40*	3	-1	1	4	35*	3
c1ccc(NC2=NCCN2CCCC2CCCC2)cc1	11	-16	-6	-1	-3	2	.	.
CC(NC(=O)Cc1ccc(Br)cc1)c1ccccc1 (stereo not drawn)	14	-6	17	-2	1	-5	.	.
COc1ccc(CCNC(=O)Cn2cnc3ccccc3c2=O)cc1OC	5	-11	1	-1	-6	0	.	.
N#CCC(=N)N1CCN(c2cccc(Cl)c2)CC1	2	45*	6	-1	0	5	-10	-1
COc1ccc(C(=O)Nc2nnc(Cc3cccs3)s2)cc1OC	1	30*	12	-4	-3	-6	52*	8
O=C(NC1CCS(=O)(=O)C1)c1cccs1 (stereo not drawn)	-5	-14	-7	1	-12	-1	.	.
O=C(CCN1C(=O)/C(=C/c2cccs2)SC1=S)NC1=NCCS1	8	34*	-4	-4	-2	0	0	-5
